The record followed here is PubChem BioAssay (NCATS).

Assay [1] is described as follows: Quantitative High-Throughput drug screen in 47 multiple myeloma cell lines against the NCATS MIPE library collection: OCIMY5_PLB cell viability assay (AID 1918988). Note: nearly all actives have a fitted effect of over 65% in size. The essentials: (§1)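 ATP-based CellTiter-Glo luminescence after 48 h drug exposure (37 °C, 5% CO2) of 500 myeloma cells per well. DMSO-only wells set 100% viability, media-only wells 0%; MIPE 4.0 library added by pin tool.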

Assay [2] in a line: Quantitative High-Throughput drug screen in 47 multiple myeloma cell lines against the NCATS MIPE library collection: OPM1_PLB cell viability assay (AID 1918989). Note: nearly all actives have a fitted effect of over 40% in size. The procedure, abridged:
as §1

Assay [3] can be described thus: Quantitative High-Throughput drug screen in 47 multiple myeloma cell lines against the NCATS MIPE library collection: XG6_PLB cell viability assay (AID 1919865). Note: nearly all actives have a fitted effect of over 40% in size. The procedure, abridged: as §1
Assay [4] is described as follows: Quantitative High-Throughput drug screen in 47 multiple myeloma cell lines against the NCATS MIPE library collection: XG1_PLB cell viability assay (AID 1919866). Note: nearly all actives have a fitted effect of over 35% in size. The essentials:
as §1

Assay [5] can be described thus: Quantitative High-Throughput drug screen in 47 multiple myeloma cell lines against the NCATS MIPE library collection: VP6_DJ cell viability assay (AID 1919867). Note: nearly all actives have a fitted effect of over 40% in size. The essentials:
as §1

Assay [6] can be described thus: Quantitative High-Throughput drug screen in 47 multiple myeloma cell lines against the NCATS MIPE library collection: U266_ATCC cell viability assay (AID 1919864). Note: nearly all actives have a fitted effect of over 35% in size. The procedure, abridged:
as §1

The nature of assay [7]: Quantitative High-Throughput drug screen in 47 multiple myeloma cell lines against the NCATS MIPE library collection: UTMC2_PLB cell viability assay (AID 1919868). Note: nearly all actives have a fitted effect of over 55% in size. The following applies: CellTiter-Glo ATP luminescence, 48 h; viability (% of DMSO control): at 45.8 µM (top of the series). The procedure, abridged: as §1
Assay [8] is described as follows: Quantitative High-Throughput drug screen in 47 multiple myeloma cell lines against the NCATS MIPE library collection: PE2_PLB cell viability assay (AID 1919869). Note: nearly all actives have a fitted effect of over 35% in size. The essentials:
as §1

Assay [9] in a line: Quantitative High-Throughput drug screen in 47 multiple myeloma cell lines against the NCATS MIPE library collection: SKMM1_PLB cell viability assay (AID 1919863). Note: nearly all actives have a fitted effect of over 35% in size. The following applies: SKMM1 myeloma viability, CellTiter-Glo ATP, 48 h; viability: stronger effect = lower value. The procedure, abridged: as §1
(In general: ATP-based viability assays read luminescence as a measure of living cells.)

Each structure is given as a SMILES string. Inconclusive results are not listed. A number with no mark means an inactive call. Active and inactive are the calls of the source. Calls come from the whole dose curve; as a rule, active = well fitted cell-killing curve with a large enough effect; inconclusive = small, poorly fitted or top-dose-only effect, or effect the other way; inactive = no such curve, though single readings can be large or run the other way.
Potency is the fitted concentration of half-maximal effect.

On to `O=C(Nc1cccc(Br)c1)c1cccc(S(=O)(=O)N2CCCCCC2)c1`, for which the Potency in [1] was 18.7 µM (active); in assay [2] it was 18.7 µM (active); in [3], 14.8 µM (active); in [4], 16.6 µM (active); in assay [5], 16.6 µM (active).

`COCCOc1nc(-c2ccc(Cl)c(Cl)c2)n(-c2ccc(NC(=O)CCl)cc2)n1`: the Potency in assay [1] is 20.9 µM (active); in [2] it was 20.9 µM (active); in assay [6] it was 26.4 µM (active); in [3] it was 14.8 µM (active); in [4], 16.6 µM (active); in [5], 20.9 µM (active). Further, the Potency in assay [7] is 20.9 µM (active); in assay [8], 18.7 µM (active).

As for `COc1cccc2c1CCCC2CCCN1CCN(C2CCCCC2)CC1` (stereo not drawn), the Potency in [1] was 16.6 µM (active); in assay [2], 20.9 µM (active); in assay [3], 23.5 µM (active); in [4], 18.7 µM (active); in assay [5], 16.6 µM (active); in [7], 16.6 µM (active). In addition, the Potency in [8] was 23.5 µM (active).

As for `CN(C)c1cc(NC(=O)CNC(C)(C)C)c(O)c2c1C[C@@H]1C[C@H]3[C@H](N(C)C)C(=O)C(C(N)=O)=C(O)[C@@]3(O)C(=O)C1=C2O`, the Potency result in assay [1], in assay [2], in assay [6], in assay [4] and in [8] was “inactive” each time. Besides, in assay [7], the Potency was 13.2 µM (active).

`Cc1ccc(Nc2cc(-c3cccc(N4C(=O)c5ccccc5C4=O)c3)ncn2)cc1NS(C)(=O)=O`: the Potency in assay [1] was 20.9 µM (active); in assay [2], 23.5 µM (active); in assay [6] it was 23.5 µM (active); in assay [3], 8.33 µM (active); in [4] it was 18.7 µM (active); in assay [5], 14.8 µM (active). The values for the Potency in [7] and in assay [8] were 20.9 µM (active) and 16.6 µM (active), respectively.

Turning to `Nc1ncnc2ccccc12`, the values for the Potency in assay [1] and in assay [4] were 26.4 µM (active) and 7.43 µM (active), respectively. For the same compound, the Potency entry in assay [2], in [6] and in assay [5] was “inactive” each time.

Broadly, the viability is a read-out of living cells in per cent, often relative to untreated cells. Take `O=c1[nH]cnc2c1ncn2[C@H]1CC[C@@H](CO)O1`: the Potency entry in [1], in assay [6], in [4] and in assay [8] was “inactive” in each case. For the same compound, in assay [9], the viability is 151%.

On to `COc1ccc(C2Sc3ccccc3N(CCN(C)C)C(=O)C2OC(C)=O)cc1` (stereo not drawn), for which the Potency in [1] is 10.5 µM (active); in assay [6], 16.6 µM (active); in assay [7] it was 16.6 µM (active). For the same compound, the Potency entry in assay [2], in assay [3], in assay [4], in [5] and in assay [8] was “inactive” throughout.

`O=C(O)c1c(Cl)c(Cl)c(Cl)c(Cl)c1-c1c2cc(I)c(=O)c(I)c-2oc2c(I)c(O)c(I)cc12`: the Potency in [1] is 13.2 µM (active); in assay [2] it was 9.35 µM (active); in assay [4], 5.9 µM (active); in assay [5], 14.8 µM (active); in [8] it was 6.62 µM (active). For the same compound, the Potency result in [7] is “inactive”.

As to `CN1CCN(CCOc2cc(OC3CCOCC3)c3c(Nc4c(Cl)ccc5c4OCO5)ncnc3c2)CC1`, the Potency in assay [1] is 18.7 µM (active); in assay [2], 20.9 µM (active); in [3], 5.26 µM (active); in [4], 18.7 µM (active); in assay [5], 4.18 µM (active); in assay [8], 23.5 µM (active).

For `CC(C)n1cnc2c(NCCCCCCNC(=O)OC(C)(C)C)nc(NCCO)nc21`, the Potency in assay [1] was 29.6 µM (active); in [2], 20.9 µM (active); in assay [6] it was 9.35 µM (active); in [3], 26.4 µM (active); in assay [4], 23.5 µM (active).

Take `Cc1cc(OCCCc2c(C(=O)O)n(Cc3cccnc3)c3c(-c4c(COc5ccc(N6CCN([S+](C)(=O)[O-])CC6)cc5)nn(C)c4C)cccc23)cc(C)c1Cl`: the Potency is 23.5 µM (active) in [1], 23.5 µM (active) in [9], 20.9 µM (active) in assay [3] and 18.7 µM (active) in [8].

Consider `O=C1NC(=O)C(=Cc2cccc(C(F)(F)F)c2)S1`, for which the Potency in [1] is 26.4 µM (active); in assay [9], 14.8 µM (active); in [4], 16.6 µM (active).

Take `O=C1Nc2ccc(Cl)cc2C(C#CC2CC2)(C(F)(F)F)O1` (stereo not drawn): the Potency is 16.6 µM (active) in assay [1]; 20.9 µM (active) in assay [2]; 23.5 µM (active) in assay [6]; 16.6 µM (active) in [4]; 16.6 µM (active) in assay [5]; 23.5 µM (active) in assay [8].

As to `COCCCCC(=NOCCN)c1ccc(C(F)(F)F)cc1`, the Potency is 23.5 µM (active) in [1], 23.5 µM (active) in assay [2], 16.6 µM (active) in assay [6] and 18.7 µM (active) in [8].

Turning to `C[C@]12CC[C@@H]3c4ccc(O)cc4CC[C@H]3[C@H]1C[C@@H](O)[C@H]2O`, the Potency in assay [1] is 3.32 µM (active); in [6] it was 18.7 µM (active); in assay [3], 5.9 µM (active). In addition, the Potency result in [2], in assay [4] and in assay [7] was “inactive” in each case.

In the case of `Nc1nc(F)nc2c1ncn2[C@@H]1O[C@H](COP(=O)(O)O)[C@@H](O)[C@H]1O`, the Potency in [1] was 23.5 µM (active); in assay [4], 29.6 µM (active). The Potency result in [2], in assay [5] and in [8] was “inactive” throughout.

Take `O=c1cc(-c2ccc(O)cc2)oc2cc(O)cc(O)c12`: the Potency in [1] was 10.5 µM (active); in assay [2], 18.7 µM (active); in [8] it was 20.9 µM (active). For the same compound, the Potency entry in [7] is “inactive”.

For `CON=C(C(=O)N[C@@H]1C(=O)N2C(C(=O)OCOC(=O)C(C)(C)C)=C(C=Cc3scnc3C)CS[C@H]12)c1csc(N)n1`, the Potency result in [1] and in [2] was “inactive” each time. The Potency in [4] and in assay [8] was 18.7 µM (active) throughout.

As to `O=C(O)CCC1CCC(c2cc(F)ccc2F)(S(=O)(=O)c2ccc(Cl)cc2)CC1` (stereo not drawn), the Potency result in [1] and in [8] was “inactive” each time. The Potency in assay [2] was 5.26 µM (active); in assay [6], 6.62 µM (active); in assay [4], 9.35 µM (active); in [5], 4.69 µM (active).

Regarding `COc1ccc2c(Oc3ccc(NC(=O)c4c(C)n(CC(C)(C)O)n(-c5ccccc5)c4=O)nc3)ccnc2c1`, the Potency in [1] is 26.4 µM (active). Besides, the Potency entry in assay [2] and in assay [6] was “inactive” throughout.

`COc1ccc2c(Oc3ccc(NC(=O)c4c(C)n(CC(C)(C)O)n(-c5ccccc5)c4=O)cc3F)ccnc2c1`: the Potency was 23.5 µM (active) in [1]; 18.7 µM (active) in [2]; 20.9 µM (active) in [3]; 14.8 µM (active) in [4]; 11.8 µM (active) in assay [5].

Take `CC(C)(C)OC(=O)N[C@H]1CCCCCC=C[C@@H]2C[C@@]2(C(=O)NS(=O)(=O)C2CC2)NC(=O)[C@@H]2C[C@@H](OC(=O)N3Cc4cccc(F)c4C3)CN2C1=O`: the Potency result in assay [2], in [3], in [5] and in [8] was “inactive” throughout. The viability in [9] was 123%.

For the compound `COC[C@@H](c1ccc(C(F)(F)F)cc1)N1CCN(C2(C)CCN(C(=O)c3c(C)ncnc3C)CC2)C[C@H]1C`, the Potency result in [2] was “inactive”. Besides, the viability in assay [9] was 118%. The Potency in assay [6] was 6.62 µM (active); in assay [3], 16.6 µM (active); in assay [5] it was 23.5 µM (active).

For the compound `CC(=Cc1ccccc1)C=C1SC(=S)N(CC(=O)O)C1=O`, the Potency entry in assay [2], in assay [6], in [3], in assay [4], in assay [5] and in [8] was “inactive” throughout. Also, the viability in assay [9] was 123%.

With `Cn1c(N2CCCCS2(=O)=O)nc(C(=O)NCc2ccc(F)cc2)c(O)c1=O`, the Potency result in assay [2], in assay [3], in assay [4], in [5] and in assay [8] was “inactive” throughout. For the same compound, the viability in assay [9] was 112%. In assay [7], the viability (% of DMSO control) is 149% (active).
